From PubChem BioAssay come the findings set out here.

The structures appear in SMILES notation. Where “and” joins values, the source holds several entries; their conditions need not be identical. Identical values can stand only once. Calls of active or inactive are those of the source. Unless noted, no rule for the calls is given here.

A short description of experiment [1]: compounds binding Alexa647 anti-His antibody – biochemical, small-molecule microarray, 635 nm fluorescence, artefact control for SMM control protein annotation, primary screen (AID 1128).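 Also: score merges feature fluorescence with signal-to-noise for each printed compound spot.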 The following applies: higher = more signal.
For experiment [2], the system named is Human papillomavirus type 1a E7 protein (residues 1-88). The experiment in a line: HPV1a E7 small-molecule binders, primary screen, biochemical, small-molecule microarray, residues 1-88, 635 nm (AID 1129). The conditions noted are these: small-molecule microarray binding, fluorescence 635 nm; higher = more signal.
In experiment [3] the target is Focal adhesion kinase 1 (Homo sapiens) (UniProt Q05397). The experiment in a line: PTK2 protein binding on printed compound slides – biochemical, small-molecule microarray, 635/667 nm fluorescence, BSA, DTT, primary screen (AID 1130).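 Also: composite of spot emission at 667 nm and signal to noise over triplicate slides.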 The conditions noted are these: 635 nm fluorescence, higher = more signal.
For experiment [4], the system named is Fibrinogen (Alexa647-labelled). The experiment in a line: Alexa647-fibrinogen binding to printed small molecules – biochemical, small-molecule microarray, 635/667 nm fluorescence, artefact control for SMM control-protein annotation, profiling panel (AID 1131).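 Also: z-score merges 667 nm fluorescence with per-spot signal-to-noise over triplicate slides.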 The conditions noted are these: fibrinogen-A647 binding fluorescence, higher = more signal.
For experiment [5], the target named is Follistatin (Homo sapiens) (UniProt P19883). The experiment in a line: FST protein binding to printed compounds – biochemical, small-molecule microarray, 635/667 nm fluorescence, primary screen (AID 1132). The conditions noted are these: 635 nm fluorescence, higher = more signal.
Experiment [6] concerns the target Fibroblast growth factor 2 (Homo sapiens) (UniProt P09038). The experiment in a line: basic fibroblast growth factor binding to printed compounds – biochemical, small-molecule microarray, 635/667 nm fluorescence, primary screen (AID 1133). The following applies: FGF2, fluorescence 635/667, higher = more signal.
A short description of experiment [7]: JC-1 mitochondrial potential readout, lung cancer cells – cell-based, A549, JC-1 fluorescence, basal, 24 h, 100 nL, profiling panel (AID 1138).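 Also: A549 lung adenocarcinoma cells under basal conditions with no added stimulus; test concentration not given here.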 The conditions noted are these: higher = more signal.
The subject of experiment [8] is Lefty1. Nature of the experiment: Lefty1 protein binding to printed compounds – biochemical, small-molecule microarray, 635/667 nm fluorescence, primary screen (AID 1139). The conditions noted are these: fluorescence 635/667, higher = more signal.
The test system of experiment [9] is wheat germ agglutinin (Triticum aestivum), Alexa647-labelled. Nature of the experiment: Alexa647-WGA lectin binding to printed small molecules – biochemical, small-molecule microarray, 635/667 nm fluorescence, artefact control for SMM control-protein annotation, profiling panel (AID 1140).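 Also: score merges 667 nm feature emission with signal to noise over triplicate slides.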 The following applies: WGA-A647 binding, 635 nm fluorescence, higher = more signal.

Experiment [10] has as its target Luciferin 4-monooxygenase (Photinus pyralis) (UniProt P08659). Nature of the experiment: inhibition of purified Photinus pyralis luciferase – biochemical, luminescence, purified enzyme, 2006 set, primary screen (AID 1141).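 Also: cell-free assay with purified firefly luciferase at 100 ng per well in PBS; test concentration not given here.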 The following applies: purified firefly luciferase, SteadyGlo luminescence, 30 min; higher = more signal, called active from +8 up or from −8 down.

The test system of experiment [11] is Wnt5a (protein binding on small-molecule microarray). Nature of the experiment: small molecules binding Wnt5a protein – biophysical, small-molecule microarray, 635/667 nm fluorescence, primary screen (AID 1142).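 Also: fluorescence read at 667 nm with signal to noise per printed feature.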 The following applies: 635 nm fluorescence, higher = more signal.
A short description of experiment [12]: ATP-based viability of Huh7 replicon cells – cell-based, CellTiter-Glo luminescence, basal, 48 h, cytotoxicity control for HCV replication inhibitor project, primary screen (AID 1143).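 Also: Huh7 hepatoma cells carrying a hepatitis C replication reporter with no stimulus; test concentration not given here.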 The following applies: higher = more signal, called active from +8 up or from −8 down.
Experiment [13] can be described thus: Pseudomonas biofilm growth suppression – PAO1 strain, BacTiter-Glo luminescence, LB-PBS, primary screen (AID 1144). The conditions noted are these: P. aeruginosa PAO1 biofilm, 12 h, higher = more signal.
Experiment [14] is described as follows: basal CRE-LacZ reporter activity in PC12 – cell-based, unstimulated, primary screen (AID 1145). The conditions noted are these: no forskolin, luminescence, 4.5 h, higher = more signal, called active from +8 up or from −8 down.
Experiment [15] can be described thus: forskolin-driven CRE-LacZ activity in PC12 – cell-based, CRE-LacZ reporter, forskolin-stimulated, primary screen (AID 1146).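 Also: PC12 cells with 6xCRE LacZ reporter stimulated by forskolin 10 µM; beta-galactosidase reporter signal reflecting CREB driven transcription.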 The conditions noted are these: luminescence, 4.5 h, higher = more signal, called active from +8 up or from −8 down.
Experiment [16] addresses Streptavidin (Streptomyces avidinii) (UniProt P22629). Nature of the experiment: compounds binding control protein streptavidin – biophysical, small-molecule microarray, 635/667 nm fluorescence, artefact control for SMM compound annotation, primary screen (AID 1147).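 Also: signal reflects streptavidin binding to arrayed compounds as a control protein.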 The conditions noted are these: higher = more signal.
A short description of experiment [17]: probe aInhba binding on compound microarray – biochemical, small-molecule microarray, 635/667 nm fluorescence, primary screen (AID 1148).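 Also: score merges 667nm spot fluorescence with signal-to-noise for antibody binding to printed compounds.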 The following applies: higher = more signal.
Experiment [18] has as its target Torsin-1A (Homo sapiens) (UniProt O14656). The experiment in a line: TOR1A wild-type binding on microarray – cell lysate, small-molecule microarray, lysate, 635/667 nm, primary screen (AID 1149). The following applies: COS7 hTOR1A-WT lysate, 635 nm fluorescence, higher = more signal.
For experiment [19] the target is unchanged. Nature of the experiment: torsin A mutant lysate binding on microarrays – cell lysate, small-molecule microarray, COS7 lysate, 635/667 nm fluorescence, primary screen (AID 1150).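 Also: score pools 667 nm emission and signal to noise measuring lysate protein binding.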 The following applies: COS7 hTOR1A mutant lysate, 635 nm fluorescence, higher = more signal.
The test system of experiment [20] is Sonic hedgehog protein (Shh). The experiment in a line: Sonic hedgehog microarray binding compounds – biochemical, small-molecule microarray, 635/667 nm fluorescence, primary screen (AID 1151).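 Also: Shh protein binding to compounds spotted on small-molecule microarray slides; score combines spot fluorescence intensity with signal-to-noise across triplicate slides.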 The following applies: 635 nm fluorescence, higher = more signal.

Chain of Follistatin (Homo sapiens) (P19883 whole entry, looked up): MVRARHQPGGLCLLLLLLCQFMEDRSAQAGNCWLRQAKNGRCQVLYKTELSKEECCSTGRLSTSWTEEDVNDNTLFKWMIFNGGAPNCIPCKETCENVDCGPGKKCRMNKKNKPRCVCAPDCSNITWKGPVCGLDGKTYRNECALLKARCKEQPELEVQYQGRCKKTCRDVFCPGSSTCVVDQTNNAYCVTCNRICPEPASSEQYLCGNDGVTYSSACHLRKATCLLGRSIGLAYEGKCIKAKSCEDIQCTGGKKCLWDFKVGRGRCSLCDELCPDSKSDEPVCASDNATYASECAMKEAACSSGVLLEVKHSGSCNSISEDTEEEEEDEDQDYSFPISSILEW
Chain of Luciferin 4-monooxygenase (Photinus pyralis) (P08659 whole entry, looked up): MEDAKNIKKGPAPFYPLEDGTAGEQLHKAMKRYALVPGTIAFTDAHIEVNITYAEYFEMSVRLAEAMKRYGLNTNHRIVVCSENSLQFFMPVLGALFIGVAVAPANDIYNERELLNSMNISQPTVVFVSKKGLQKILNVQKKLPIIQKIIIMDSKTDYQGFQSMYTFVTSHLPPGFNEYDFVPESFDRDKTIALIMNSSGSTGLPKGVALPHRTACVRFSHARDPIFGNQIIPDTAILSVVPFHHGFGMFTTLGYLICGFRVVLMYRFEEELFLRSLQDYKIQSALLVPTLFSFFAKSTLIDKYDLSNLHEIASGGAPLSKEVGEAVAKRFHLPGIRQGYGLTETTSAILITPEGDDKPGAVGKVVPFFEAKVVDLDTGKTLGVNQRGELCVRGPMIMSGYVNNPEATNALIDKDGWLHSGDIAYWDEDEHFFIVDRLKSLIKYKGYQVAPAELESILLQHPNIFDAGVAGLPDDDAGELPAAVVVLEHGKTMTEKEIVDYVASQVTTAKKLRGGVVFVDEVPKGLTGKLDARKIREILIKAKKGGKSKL
Chain of Streptavidin (Streptomyces avidinii) (P22629 whole entry, looked up): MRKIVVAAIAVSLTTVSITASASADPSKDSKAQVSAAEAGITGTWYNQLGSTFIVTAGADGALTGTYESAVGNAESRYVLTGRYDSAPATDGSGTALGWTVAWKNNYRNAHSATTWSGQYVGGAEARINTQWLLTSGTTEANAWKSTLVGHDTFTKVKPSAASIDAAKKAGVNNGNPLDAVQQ
Chain of Torsin-1A (Homo sapiens) (O14656 whole entry, looked up): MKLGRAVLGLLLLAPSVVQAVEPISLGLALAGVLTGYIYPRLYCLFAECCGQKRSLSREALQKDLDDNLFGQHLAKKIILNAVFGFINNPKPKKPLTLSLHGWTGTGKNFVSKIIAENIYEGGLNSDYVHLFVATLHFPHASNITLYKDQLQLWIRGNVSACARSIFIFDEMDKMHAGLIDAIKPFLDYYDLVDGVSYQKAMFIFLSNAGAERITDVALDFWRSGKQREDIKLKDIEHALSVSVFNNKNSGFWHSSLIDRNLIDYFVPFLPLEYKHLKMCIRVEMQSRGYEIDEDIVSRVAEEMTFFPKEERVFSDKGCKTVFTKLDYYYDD
Chain of Focal adhesion kinase 1 (Homo sapiens) (Q05397 whole entry, looked up): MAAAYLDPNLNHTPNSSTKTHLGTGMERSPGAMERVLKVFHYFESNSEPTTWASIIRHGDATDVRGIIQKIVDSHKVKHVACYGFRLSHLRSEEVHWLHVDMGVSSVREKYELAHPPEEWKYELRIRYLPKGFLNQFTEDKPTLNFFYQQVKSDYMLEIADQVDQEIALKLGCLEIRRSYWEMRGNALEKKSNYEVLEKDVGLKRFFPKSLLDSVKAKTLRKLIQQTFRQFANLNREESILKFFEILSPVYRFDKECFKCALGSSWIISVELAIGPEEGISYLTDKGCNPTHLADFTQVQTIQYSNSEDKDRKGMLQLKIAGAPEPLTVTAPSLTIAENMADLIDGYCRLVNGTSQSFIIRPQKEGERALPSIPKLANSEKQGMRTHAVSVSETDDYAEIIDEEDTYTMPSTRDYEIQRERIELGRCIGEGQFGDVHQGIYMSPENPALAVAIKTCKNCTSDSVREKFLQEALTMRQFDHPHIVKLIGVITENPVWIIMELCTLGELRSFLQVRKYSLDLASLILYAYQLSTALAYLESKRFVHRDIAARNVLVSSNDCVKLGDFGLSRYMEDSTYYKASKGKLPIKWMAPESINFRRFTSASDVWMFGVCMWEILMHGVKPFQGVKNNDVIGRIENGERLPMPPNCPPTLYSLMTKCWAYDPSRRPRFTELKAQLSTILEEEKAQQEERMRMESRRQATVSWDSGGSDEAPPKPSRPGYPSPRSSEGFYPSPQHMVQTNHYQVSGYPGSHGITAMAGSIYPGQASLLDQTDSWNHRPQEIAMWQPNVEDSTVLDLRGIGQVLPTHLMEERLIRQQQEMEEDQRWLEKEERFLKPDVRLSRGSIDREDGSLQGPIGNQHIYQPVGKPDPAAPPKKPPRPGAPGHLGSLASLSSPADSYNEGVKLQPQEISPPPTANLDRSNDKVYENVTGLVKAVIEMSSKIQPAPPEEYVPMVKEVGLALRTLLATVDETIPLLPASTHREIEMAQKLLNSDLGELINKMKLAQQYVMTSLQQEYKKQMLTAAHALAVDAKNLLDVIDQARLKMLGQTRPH
Chain of Fibroblast growth factor 2 (Homo sapiens) (P09038 whole entry, looked up): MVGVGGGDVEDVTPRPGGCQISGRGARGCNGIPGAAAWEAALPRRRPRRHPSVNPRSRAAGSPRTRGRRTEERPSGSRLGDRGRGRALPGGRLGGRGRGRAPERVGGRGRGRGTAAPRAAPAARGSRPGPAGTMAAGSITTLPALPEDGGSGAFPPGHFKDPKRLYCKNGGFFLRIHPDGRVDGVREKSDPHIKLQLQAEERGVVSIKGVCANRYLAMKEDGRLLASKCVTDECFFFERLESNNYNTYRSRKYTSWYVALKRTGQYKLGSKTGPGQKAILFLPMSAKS

Regarding `CCOC(=O)NN=C1C[C@@H](O)[C@@H](O)[C@@H]2[C@@H]3C(=O)N(Cc4ccc5c(c4)OCO5)C(=O)[C@@H]3CC[C@@H]12`, the composite z-score is 0.0648 in [1]; 0.449 in [2]; -0.0156 in experiment [3]; 0.669 in experiment [4]; 0.0164 in experiment [5]; 0.197 in experiment [6]. For the same molecule, the composite z-score in [8] was 0.225; in experiment [9], 0.626; in experiment [11], -0.0968; in experiment [16], 0.79; in experiment [17], -0.179; in experiment [18], 0.39. Besides, the figures for the composite z-score in experiment [19] and in experiment [20] were 0.0143 and 0.191, respectively. In addition, the z-score in experiment [7] was 1.06; in experiment [10], 0.556 (inactive); in experiment [12], -0.299 (inactive); in experiment [13], 1.43 (inactive); in experiment [14], -0.293 (inactive); in experiment [15], -0.341 (inactive).

Take `CO[C@@H]1C=CCC(=O)N2CCC[C@H]2C(=O)OC[C@H](C)C(=O)OC[C@H]1C`: the composite z-score in experiment [1] is 0.761; in experiment [2], -0.624; in [3], 0.0548; in experiment [4] it was -1.04; in experiment [5] it was 1.23; in [6], 0.109. The composite z-score in experiment [8] was 0.864; in [9] it was 0.508; in [11], -0.0492; in experiment [16], -0.69; in experiment [17], -0.186; in experiment [18], 0.772. Moreover, the composite z-score stood at 1.63 in experiment [19] and 1.64 in [20]. For the same molecule, the z-score is 1.54 in experiment [7]; -1.87 (inactive) in experiment [10]; 0.0002 (inactive) in experiment [12]; -0.789 (inactive) in [13]; -0.113 (inactive) in experiment [14]; -0.192 (inactive) in experiment [15].

Take `C=CCN(Cc1ccccc1)C(=O)C1N(C(C)(C)CO)C(=O)C2C(C(=O)O)C3C=CC21O3` (stereo not given): the composite z-score in experiment [1] is -1.67 and -0.97; in [2], -1.24 and -0.825; in experiment [3], -0.571 and -1.31; in experiment [4], -2.5 and -2.76; in experiment [5] it was -2.21 and -1.21; in [6], -1.48 and -2.77. In addition, the composite z-score in [8] is -2.57 and -1.65; in experiment [9], -1.76 and -0.466; in experiment [11], -0.578 and -0.945; in experiment [16], -1.56 and -1.49; in experiment [17] it was -0.231 and -0.213; in experiment [18], -0.396 and -3.85. Besides, the composite z-score in experiment [19] is -1.19 and -2.15; in [20], -1.17 and -1.73. For the same molecule, the z-score is -0.188 and -0.414 in [7]; 0.519 (inactive) and 1.45 (inactive) in [10]; 0.283 (inactive) and 0.582 (inactive) in experiment [12]; 1.51 (inactive) and -1.52 (inactive) in experiment [13]; -0.224 (inactive) and -1.57 (inactive) in experiment [14]; -0.141 (inactive) and -0.418 (inactive) in experiment [15].

In the case of `C=CCN(C(=O)C1N(CCCCCCO)C(=O)C2C(C(=O)O)C3C=CC21O3)c1ccc(OC)cc1` (stereo not given), the composite z-score in [1] was -1.91 and -1.82; in [2], -1.26 and -1.68; in [3], 0.85 and -0.212; in experiment [4] it was -1.05 and -2.02; in experiment [5], -1.83 and -1.96; in [6] it was -2.95 and -1.96. Further, the composite z-score is -2.4 and -2.28 in experiment [8]; -0.537 and -0.483 in experiment [9]; 1.04 and -0.561 in experiment [11]; -0.825 and -0.728 in experiment [16]; -0.0791 and -0.0279 in [17]; -3.03 and -2.03 in [18]. Besides, the composite z-score in experiment [19] was -1.75 and -1.28; in experiment [20] it was -1.27 and -1.42. Moreover, the z-score in experiment [7] is 1.34 and 0.478; in experiment [10], -1.09 (inactive) and -1.38 (inactive); in [12], 0.191 (inactive) and 0.252 (inactive); in experiment [13] it was 1.51 (inactive); in experiment [14], 0.0564 (inactive) and 0.724 (inactive); in experiment [15] it was -0.933 (inactive) and -0.173 (inactive).
